Experimental findings from PubChem BioAssay (NCATS) are described below.

SMILES strings stand for the structures. Results filed as inconclusive are left out. The source made the active and inactive calls. Unless noted, the call rests on the fitted dose curve; in most records, active means well fitted curve in either direction with a large enough effect (not every such curve was filed as active); inconclusive means small, poorly fitted or top-dose-only effect, or another doubt; inactive means flat fitted curve, though single readings scatter.

Test [1] deals with HIV-1 nucleocapsid protein NCp7 (binding to TG oligonucleotide). In words: HIV Nucleocapsid (AID 346; call rule not given here;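 further: potency means the concentration at half of the fitted maximal effect; potency is for inhibitors that block NC binding and lower polarization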). Conditions: HIV-1 NC / fluorescein-TGTGTGTG probe, fluorescence polarization. The procedure, abridged:
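Inhibition of nucleocapsid binding to single-stranded 5'-TGTGTGTG probe (10 nM) was measured by fluorescence polarization after 1 hr at room temperature with 100 nM protein under high-salt, zinc-containing, reducing conditions.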
Background: Polarisation of emitted light reports the rotation of a fluorescent probe.

The target of test [2] is Lysosomal acid glucosylceramidase (Homo sapiens) (UniProt P04062). Nature of the test: Glucocerebrosidase-p2 (AID 348; in the data active means potency below about 10 µM; further: potency means the concentration at half of the fitted maximal effect). To be noted: purified GBA, blue fluorogenic substrate, 40 min. The procedure, abridged: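 Normal human glucocerebrosidase (0.2 nM) with blue fluorogenic substrate (80 uM final) in citrate/phosphate pH 5.9 with 10mM sodium taurocholate, 0.01% tween-20; 40 min RT, NaOH/glycine stop; fluorescence Ex 365/Em 440; AC50 from a titration from 0.6 nM upwards.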
Chain of Lysosomal acid glucosylceramidase (Homo sapiens) (P04062 whole entry, looked up): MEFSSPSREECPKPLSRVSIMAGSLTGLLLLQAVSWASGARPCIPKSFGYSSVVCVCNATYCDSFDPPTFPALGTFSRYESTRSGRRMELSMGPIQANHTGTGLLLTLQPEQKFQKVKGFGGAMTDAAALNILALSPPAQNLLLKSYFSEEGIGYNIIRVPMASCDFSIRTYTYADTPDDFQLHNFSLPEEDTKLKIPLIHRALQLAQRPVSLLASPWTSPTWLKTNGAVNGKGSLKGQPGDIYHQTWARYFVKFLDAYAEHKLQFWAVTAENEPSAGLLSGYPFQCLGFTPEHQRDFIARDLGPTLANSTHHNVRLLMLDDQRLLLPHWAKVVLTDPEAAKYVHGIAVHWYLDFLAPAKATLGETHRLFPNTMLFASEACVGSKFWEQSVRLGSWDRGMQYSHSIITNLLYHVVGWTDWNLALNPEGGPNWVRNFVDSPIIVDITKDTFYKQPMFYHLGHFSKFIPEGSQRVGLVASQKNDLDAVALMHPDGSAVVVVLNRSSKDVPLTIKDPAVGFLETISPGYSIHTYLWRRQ

A short description of test [3]: AP1 Signaling Pathway (AID 357). Further: on the % scale 0 is the no-effect control and ±100 the full control effect. In short, it runs like this: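 ME-180 cells with beta-lactamase reporter under AP-1 response element, stimulated with EC50 EGF; compounds tested in titration series, 5 h at 37 °C. CCF4 substrate added 2.5 h at room temperature; 460/530 nm emission ratio gave %activity and AC50.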
Test [4] has as its target Cytochrome P450 1A2 (Homo sapiens) (UniProt P05177). Nature of the test: p450-cyp1a2 (AID 410; calls by dose curve; further: potency means the concentration at half of the fitted maximal effect;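 on activity change, negative = inhibition: -100% = full effect of reference inhibitor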). In short, it runs like this:
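Luminescent demethylation readout: Luciferin-ME (100uM, equal to Km) turned over by 20nM CYP1A2 for 60 min at room temperature after NADPH regeneration addition, following 10 min compound preincubation. Normalization used 57 uM furafylline as full inhibition.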

A short description of test [5]: Stat Signaling Pathway (AID 446).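 Further: ME-180 cervical cancer cells given 40 pM IL-6 alongside compound; SIE-controlled beta-lactamase reporter measured as 460/530 nm FRET emission ratio; on the % scale 0 is the no-effect control and ±100 the full control effect.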 The procedure, abridged:
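FRET read-out (405 nm excitation, 460/530 nm emission) of a beta-lactamase reporter under a STAT-inducible element in ME-180 cervical carcinoma cells. Cells with compound receive 40 pM IL-6 for 5 h. Values are normalised to AC90 stimulation and AC90 JAK-inhibitor controls.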

Test [6] addresses Glucocorticoid receptor (Homo sapiens) (UniProt P04150). In words: GR-EFC Redistribution (AID 451; calls by dose curve; further: potency means the concentration at half of the fitted maximal effect). To be noted: CHO-K1 GR-EFC translocation, beta-gal luminescence, 2 h. In short, it runs like this: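 CHO-K1 cells expressing nuclear EA and GR-ED fragments of b-gal; compounds titrated up to 46 uM final, 2 h at 37 C. GR nuclear translocation read as complemented b-gal luminescence after 1 h RT detection.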

The target of test [7] is Mitogen-activated protein kinase 10 (Mus musculus) (UniProt Q61831). In words: JNK3 AlphaScreen Assay (AID 530).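 Further: kinase came from lysate of stimulated human HepG2 cells; signal reports phosphorylation of biotinylated GST-cJun 1-79 at Ser73 with 10 µM ATP; on the % scale 0 is the no-effect control and ±100 the full control effect.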 In short, it runs like this: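 Activity was read by AlphaScreen after JNK3-containing HepG2 lysate (cytokine pre-activated) phosphorylated biotinylated GST-cJun with 10 uM ATP at room temperature. Phospho-Ser73 cJun antibody with Protein-A acceptor beads provided detection.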
In general terms: In Alpha technology, singlet oxygen from a donor bead excites a nearby acceptor bead.

In test [8] the target is 3',5'-cyclic-AMP phosphodiesterase 4B (Homo sapiens) (UniProt Q07343). Nature of the test: qHTS Assay for Inhibitors of PDE-IV (AID 607; active means well fitted activation curve with a large enough effect in the main read-out, with a control signal flat, not every such curve was filed as active; further: % of control where 0% means no effect). The procedure, abridged:
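Cell-based read-out of cAMP via a modified cyclic nucleotide-gated channel and membrane potential dye (535/590 nm) in HEK293 cells expressing PDE4 endogenously. Compounds tested up to 22.9 uM final; 100 uM RO 20-1724 reference.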

For test [9], the target named is Cytochrome P450 3A4 (Homo sapiens) (UniProt P08684). Nature of the test: qHTS Assay for Activators of Cytochrome P450 3A4 (AID 885; active means well fitted curve in the direction sought with a large enough effect; an effect the other way counts as inactive or inconclusive; further: nearly all actives have a fitted effect of over 65% in size). The procedure, abridged:
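Luminescent readout of luciferin formed from 25 uM Luciferin-PPXE (KM level) by 20 nM CYP3A4 in 200 mM KPO4, with 60 min NADPH-driven reaction at room temperature after 10 min compound exposure. Ketoconazole (57 uM) defined 100% inhibition.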

The nature of test [10]: qHTS Assay for Lipid Storage Modulators (AID 1519; calls by dose curve). Conditions: Drosophila S3 cells, BODIPY lipid droplet/cell ratio, laser cytometry, cells loaded with oleic acid; for activity change, negative = inhibition: at 57.5 µM (top of the series). In short, it runs like this: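 Cells seeded at 5,000 per well were treated with compounds over a concentration series and loaded with oleic acid (400 uM, as added). Lipid droplet fluorescence (488 nm excitation, 500-530 nm channel) was read by laser-scanning cytometry and normalized to 20 uM Triacsin C.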
In general terms: In qHTS, concentration-response curves come from the screen itself.

The nature of test [11]: Primary qHTS for small molecule stabilizers of the endoplasmic reticulum resident proteome: Secreted ER Calcium Modulated Protein (SERCaMP) assay (AID 1508630; active means well fitted curve in the direction sought with a large enough effect; an effect the other way counts as inactive or inconclusive; further: on the % scale 0 is the no-effect control and ±100 the full control effect). In short, it runs like this:
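The SH-SY5Y reporter protocol was run at 3 concentrations up to 38.3 uM (primary) or 11 concentrations (follow-up): 16 h compound, 100 nM thapsigargin for 4 h, then extracellular luciferase luminescence.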

Test [12] is described as follows: NFAT Signaling Pathway (AID 444). To be noted: Jurkat NFAT-bla M1, carbachol, beta-lactamase ratio, 5 h; at 7.69 µM (top of the series). The procedure, abridged: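 Jurkat cells with NFAT-driven β-lactamase reporter and co-expressed M1 receptor, stimulated with carbachol (final 1 uM, ~EC50), compound titration, 5 h at 37 °C. CCF4 loaded 1 h at RT; 460/530 nm ratio gave %activity and AC50.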

The target in test [13] is Cytochrome P450 2D6 (Homo sapiens) (UniProt P10635). Nature of the test: qHTS Assay for Inhibitors and Substrates of Cytochrome P450 2D6 (AID 891; active means well fitted curve in the direction sought with a large enough effect; an effect the other way counts as inactive or inconclusive; further: potency means the concentration at half of the fitted maximal effect; nearly all actives have a fitted effect of over 60% in size). The procedure, abridged:
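Luminescent read-out of luciferin formed by 5 nM human CYP2D6 demethylating 30 uM Luciferin-ME EGE (Km level) over 60 min at room temperature after NADPH regeneration addition. Data normalized to full inhibition by 1.43 uM quinidine.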

Test [14] has as its target Cytochrome P450 2C9 (Homo sapiens) (UniProt P11712). In words: qHTS Assay for Inhibitors and Substrates of Cytochrome P450 2C9 (AID 883; active means well fitted curve in the direction sought with a large enough effect; an effect the other way counts as inactive or inconclusive; further: on the % scale 0 is the no-effect control and ±100 the full control effect; nearly all actives have a fitted effect of over 60% in size). In short, it runs like this:
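Signal: luciferase luminescence reporting luciferin produced by CYP2C9. Conditions: 10nM enzyme, Luciferin-H 100uM at KM, 25mM KPO4, 37C, 60 min NADPH-driven reaction. Reference: 57uM sulphaphenazole as 100% inhibition.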

A short description of test [15]: qHTS Assay for Identification of Small Molecule Agonists for Hypoxia Response Element Signaling Pathway (AID 914; active means well fitted activation curve with a large enough effect in the signal ratio, with a control signal flat, not every such curve was filed as active; the % refers to the signal ratio; further: % of control where 0% means no effect). To be noted: ME-180 (cervical carcinoma) HRE-bla reporter, beta-lactamase ratio, CoCl2, 17 h; activation: stronger effect = higher value. The procedure, abridged:
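Reporter activity (beta-lactamase, CCF4 460nm/530nm ratio) in HRE-bla ME-180 cells is recorded after 17 h compound exposure with EC50 CoCl2 at 37 degrees Celsius. AC50 values come from titration data.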

Where [16] appears, read: measured here: cell count channel max response.
The mark [17] stands for this setting: measured here: lipid channel max response.

Chain of Cytochrome P450 1A2 (Homo sapiens) (P05177 whole entry, looked up): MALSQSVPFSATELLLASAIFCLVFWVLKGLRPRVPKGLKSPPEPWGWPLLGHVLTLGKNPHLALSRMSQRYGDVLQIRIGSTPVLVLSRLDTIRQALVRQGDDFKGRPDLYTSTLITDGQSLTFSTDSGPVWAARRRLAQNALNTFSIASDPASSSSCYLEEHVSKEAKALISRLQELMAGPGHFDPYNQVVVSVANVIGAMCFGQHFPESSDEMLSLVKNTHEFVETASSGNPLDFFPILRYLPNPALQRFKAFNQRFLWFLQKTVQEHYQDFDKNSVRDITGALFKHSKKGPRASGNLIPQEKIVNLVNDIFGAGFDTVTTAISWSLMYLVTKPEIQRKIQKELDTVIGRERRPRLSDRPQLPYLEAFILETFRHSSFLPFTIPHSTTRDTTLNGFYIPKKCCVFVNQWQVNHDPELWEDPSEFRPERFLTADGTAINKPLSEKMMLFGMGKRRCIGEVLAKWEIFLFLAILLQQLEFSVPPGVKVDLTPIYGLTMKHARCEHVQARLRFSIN
Chain of 3',5'-cyclic-AMP phosphodiesterase 4B (Homo sapiens) (Q07343 whole entry, looked up): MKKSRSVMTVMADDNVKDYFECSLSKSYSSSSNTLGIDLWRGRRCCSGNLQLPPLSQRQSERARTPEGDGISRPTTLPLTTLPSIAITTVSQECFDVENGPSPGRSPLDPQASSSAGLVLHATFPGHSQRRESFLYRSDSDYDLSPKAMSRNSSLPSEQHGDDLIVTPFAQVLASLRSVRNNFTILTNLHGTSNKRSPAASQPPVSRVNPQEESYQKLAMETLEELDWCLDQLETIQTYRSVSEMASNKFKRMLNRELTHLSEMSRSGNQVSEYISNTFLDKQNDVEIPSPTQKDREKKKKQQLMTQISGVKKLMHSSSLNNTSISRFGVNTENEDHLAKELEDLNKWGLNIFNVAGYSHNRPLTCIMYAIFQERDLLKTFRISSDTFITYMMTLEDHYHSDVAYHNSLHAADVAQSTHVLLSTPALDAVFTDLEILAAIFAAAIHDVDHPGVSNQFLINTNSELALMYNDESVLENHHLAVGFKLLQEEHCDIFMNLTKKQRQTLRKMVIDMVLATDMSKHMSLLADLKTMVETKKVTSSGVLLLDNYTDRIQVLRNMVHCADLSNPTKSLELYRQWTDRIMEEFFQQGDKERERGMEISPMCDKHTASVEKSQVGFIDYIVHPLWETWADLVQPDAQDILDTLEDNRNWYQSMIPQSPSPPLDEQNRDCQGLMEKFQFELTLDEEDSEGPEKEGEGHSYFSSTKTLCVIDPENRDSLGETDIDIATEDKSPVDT
Chain of Glucocorticoid receptor (Homo sapiens) (P04150 whole entry, looked up, the tested form may be a part): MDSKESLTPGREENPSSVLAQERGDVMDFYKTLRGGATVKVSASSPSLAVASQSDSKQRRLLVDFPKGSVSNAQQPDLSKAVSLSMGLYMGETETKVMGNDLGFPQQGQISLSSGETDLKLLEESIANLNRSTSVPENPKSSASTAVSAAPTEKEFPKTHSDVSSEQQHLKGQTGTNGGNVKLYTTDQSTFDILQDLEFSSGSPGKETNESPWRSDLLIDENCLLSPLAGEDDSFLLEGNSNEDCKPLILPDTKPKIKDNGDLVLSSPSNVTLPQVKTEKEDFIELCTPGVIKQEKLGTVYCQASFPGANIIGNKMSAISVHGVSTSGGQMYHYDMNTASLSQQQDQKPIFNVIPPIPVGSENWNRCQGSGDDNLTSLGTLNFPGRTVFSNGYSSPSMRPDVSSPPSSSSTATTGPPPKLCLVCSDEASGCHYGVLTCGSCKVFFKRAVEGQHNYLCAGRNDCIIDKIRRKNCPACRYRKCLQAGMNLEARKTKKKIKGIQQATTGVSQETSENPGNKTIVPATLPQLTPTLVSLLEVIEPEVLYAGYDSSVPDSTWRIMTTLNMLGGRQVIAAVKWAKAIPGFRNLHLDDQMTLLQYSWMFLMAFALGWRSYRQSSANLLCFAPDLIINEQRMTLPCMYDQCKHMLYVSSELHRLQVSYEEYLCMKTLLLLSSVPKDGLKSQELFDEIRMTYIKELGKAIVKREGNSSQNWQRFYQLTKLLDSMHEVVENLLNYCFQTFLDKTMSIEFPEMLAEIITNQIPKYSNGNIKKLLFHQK
Chain of Cytochrome P450 3A4 (Homo sapiens) (P08684 whole entry, looked up): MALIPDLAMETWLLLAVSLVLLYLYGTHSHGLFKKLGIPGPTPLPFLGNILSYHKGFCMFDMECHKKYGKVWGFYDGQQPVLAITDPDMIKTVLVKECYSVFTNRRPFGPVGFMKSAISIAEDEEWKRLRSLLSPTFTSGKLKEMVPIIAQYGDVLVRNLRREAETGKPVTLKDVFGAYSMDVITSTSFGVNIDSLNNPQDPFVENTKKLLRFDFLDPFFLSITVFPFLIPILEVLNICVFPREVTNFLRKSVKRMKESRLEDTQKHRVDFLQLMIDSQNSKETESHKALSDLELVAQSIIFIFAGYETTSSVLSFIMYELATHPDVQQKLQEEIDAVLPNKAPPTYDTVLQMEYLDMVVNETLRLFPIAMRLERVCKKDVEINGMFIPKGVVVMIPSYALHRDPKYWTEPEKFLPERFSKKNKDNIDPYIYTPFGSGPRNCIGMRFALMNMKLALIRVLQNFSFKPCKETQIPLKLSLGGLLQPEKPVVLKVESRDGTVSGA
Chain of Cytochrome P450 2C9 (Homo sapiens) (P11712 whole entry, looked up): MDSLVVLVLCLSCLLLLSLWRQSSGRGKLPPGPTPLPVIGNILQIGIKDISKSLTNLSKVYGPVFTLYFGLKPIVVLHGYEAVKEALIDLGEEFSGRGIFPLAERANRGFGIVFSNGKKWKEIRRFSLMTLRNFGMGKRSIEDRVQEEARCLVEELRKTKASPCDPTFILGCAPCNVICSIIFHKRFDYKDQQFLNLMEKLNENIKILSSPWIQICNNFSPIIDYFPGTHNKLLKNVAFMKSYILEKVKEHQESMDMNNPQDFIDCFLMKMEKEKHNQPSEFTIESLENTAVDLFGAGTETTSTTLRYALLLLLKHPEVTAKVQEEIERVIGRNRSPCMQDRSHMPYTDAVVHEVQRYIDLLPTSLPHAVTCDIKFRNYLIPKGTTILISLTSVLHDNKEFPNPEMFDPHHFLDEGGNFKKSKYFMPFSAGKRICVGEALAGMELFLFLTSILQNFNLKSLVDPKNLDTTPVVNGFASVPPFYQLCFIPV
Chain of Cytochrome P450 2D6 (Homo sapiens) (P10635 whole entry, looked up): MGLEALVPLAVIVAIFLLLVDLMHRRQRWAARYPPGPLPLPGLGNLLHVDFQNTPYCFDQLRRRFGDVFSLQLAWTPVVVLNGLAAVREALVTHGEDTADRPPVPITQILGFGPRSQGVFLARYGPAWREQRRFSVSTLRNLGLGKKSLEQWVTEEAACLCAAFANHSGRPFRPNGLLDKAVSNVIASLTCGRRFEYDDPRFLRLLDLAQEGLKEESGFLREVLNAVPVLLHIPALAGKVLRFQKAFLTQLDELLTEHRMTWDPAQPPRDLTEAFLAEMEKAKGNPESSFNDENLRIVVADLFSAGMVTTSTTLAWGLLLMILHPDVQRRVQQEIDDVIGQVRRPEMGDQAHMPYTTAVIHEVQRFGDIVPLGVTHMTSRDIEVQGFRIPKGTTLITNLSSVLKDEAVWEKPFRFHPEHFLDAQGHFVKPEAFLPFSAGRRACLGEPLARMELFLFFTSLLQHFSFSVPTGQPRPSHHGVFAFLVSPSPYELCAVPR

In the case of `CC(C)CN1CCCC2(CCN(C(=O)c3ccncc3)CC2)C1`, the Potency in test [1] is > 20 µM (inactive); in test [2], > 11.4 µM (inactive); in test [4], 12.6 µM (active); in test [6], > 46 µM (inactive). Besides, the compound was classed as inactive in test [3], in test [5], in test [7] and in [11]. Also, the Potency entry in [8] and in [9] was “inactive” in each case. The activity change, negative = inhibition in test [10] was 5.13% (inactive). Also, the values for the max response in [10] (setting [16]) and in test [10] (setting [17]) were 11.3% and 20.9%, respectively.

As to `CN1CCC2(CC1)CCN(C(=O)c1ccco1)CC2`, the Potency in [1] is > 20 µM (inactive); in test [2], > 11.4 µM (inactive); in test [6], > 46 µM (inactive). In addition, the compound was called inactive in [3], in test [5] and in test [11]. In addition, the activity change, negative = inhibition in test [12] was -4.13% (inactive); in test [10], 1.82% (inactive). For the same compound, the Potency result in test [8] was “inactive”. In addition, the results for the max response in test [10] (setting [16]) and in test [10] (setting [17]) were 21.1% and 24.5%, respectively.

On to `c1cnc(N2CC[C@@]3(CCCNC3)C2)nc1`, for which the Potency in test [1] is > 20 µM (inactive); in test [2], > 11.4 µM (inactive); in [4], 25.1 µM (active); in [6] it was > 46 µM (inactive); in test [13], 7.94 µM (active). For the same compound, the result in [3], in test [5], in [7] and in test [11] was inactive. The activity change, negative = inhibition was -23.9% (inactive) in test [12] and 6.19% (inactive) in test [10]. Also, the Potency entry in test [8] and in test [9] was “inactive” in each case. Further, the max response was 20.5% in [10] (setting [16]) and 29% in [10] (setting [17]).

Regarding `CN1CCCC2(CCN(C(=O)c3ccncc3)CC2)C1`, the figures for the Potency in test [1] and in [2] were > 20 µM (inactive) and > 11.4 µM (inactive), respectively. Besides, the result in test [3], in test [5], in test [7] and in test [11] was inactive. In addition, the Potency entry in [4], in test [8] and in [14] was “inactive” throughout. In addition, the activity change, negative = inhibition in [12] is -16.6% (inactive); in test [10] it was 2.07% (inactive). The max response in test [10] (setting [16]) is 15.5%; in [10] (setting [17]), 19.9%.

`c1csc(CN2CCC3(CCNCC3)CC2)n1`: the Potency was > 20 µM (inactive) in [1], > 11.4 µM (inactive) in test [2] and > 46 µM (inactive) in test [6]. The call in test [3], in test [5], in test [7] and in test [11] was inactive. Moreover, the Potency entry in test [4] and in test [8] was “inactive” each time. In addition, the activity change, negative = inhibition in test [12] is -5.8% (inactive); in test [10], -2.74% (inactive). Besides, the values for the max response in test [10] (setting [16]) and in test [10] (setting [17]) were 11.7% and 11%, respectively.

With `c1csc(CN2CC[C@@]3(CCCNC3)C2)n1`, the Potency in [1] is > 20 µM (inactive); in test [2] it was > 11.4 µM (inactive); in test [6] it was > 46 µM (inactive). Moreover, the result in test [3], in test [5], in test [7] and in [11] was inactive. Further, the Potency entry in test [4] and in test [8] was “inactive” each time. Further, the activity change, negative = inhibition in test [12] is -10% (inactive); in test [10] it was 0.956% (inactive). Further, in test [15], the activation was 9.27% (inactive). Moreover, the results for the max response in test [10] (setting [16]) and in test [10] (setting [17]) were -1.59% and 1.97%, respectively.
